# Data taken from PubChem BioAssay.
# Inconclusive results are not listed. Calls of active or inactive are those of the source. Unless noted, cut-off not given; nearly all actives show AC50 up to about 26 µM.
# Experiments:
# [1] = growth inhibition of DIPG glioma cells, dose response, cell-based, SU-DIPG-XVII, MIPE5.0, CellTiter-Glo, qHTS (AID 1347060); details: SU-DIPG-XVII viability, CellTiter-Glo ATP luminescence;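 on AC50: cells exposed to compound for 48 hours before viability readout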
# [2] = growth inhibition of DIPG glioma cells, dose response, cell-based, SU-DIPG-XIII, MIPE4.0, CellTiter-Glo, qHTS (AID 1347061; cut-off not given, nearly all actives have AC50 up to about 37 µM;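 further: cells exposed to compound for 48 hours before readout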); details: SU-DIPG-XIII viability, CellTiter-Glo ATP luminescence
# [3] = growth inhibition of DIPG glioma cells, dose response, cell-based, JHH-DIPG-1, MIPE4.0, CellTiter-Glo, qHTS (AID 1347062; cut-off not given, nearly all actives have AC50 up to about 27 µM;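 on AC50: cells exposed to compound for two days before readout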); details: JHH-DIPG-1 viability, CellTiter-Glo ATP luminescence
# [4] = growth inhibition of DIPG glioma cells, dose response, cell-based, SU-DIPG-IV, MIPE4.0, CellTiter-Glo, qHTS (AID 1347063; cut-off not given, nearly all actives have AC50 up to about 30 µM;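 further: compound exposure lasted 48 hours before the viability readout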); details: SU-DIPG-IV viability, CellTiter-Glo ATP luminescence
# [5] = growth inhibition of DIPG glioma cells, dose response, cell-based, SU-DIPG-XIII, MIPE5.0, CellTiter-Glo, qHTS (AID 1347064; cut-off not given, nearly all actives have AC50 up to about 23 µM;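 on AC50: cells exposed to compound for 48 hours before the viability read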); details: SU-DIPG-XIII viability, CellTiter-Glo ATP luminescence
# [6] = viability loss in pontine glioma line – cell-based, SU-DIPG-XXV, MIPE5.0, CellTiter-Glo, qHTS, dose response (AID 1347065); details: CellTiter-Glo ATP luminescence;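 further: cells exposed to compound for 48 hours before ATP readout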
# [7] = JHH-DIPG-1 glioma cell viability, MIPE5.0 library, CellTiter-Glo luminescence, qHTS (AID 1347067); details: JHH-DIPG-1 glioma viability, CellTiter-Glo ATP luminescence;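 further: cells exposed to compound for 48 hours before readout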
# [8] = SU-DIPG-XXV glioma cell viability, MIPE5.0 library, qHTS (AID 1347068; cut-off not given, nearly all actives have IC50 up to about 30 µM;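 on IC50: cells exposed to compound for 48 hours before viability readout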)
# [9] = sensitizers of A549 cells to miR-34 induction, primary screen, imaging, A549 dox-inducible miR-34, nuclei and caspase counts (AID 1347080;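 active means compounds whose cell count with miR-34 switched on is under 0.7 times the count with it off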); details: A549 miR-34 inducible, Hoechst nuclei count, 48 h
# [10] = survival rescue of mitochondrial mutant cells in low glucose, primary screen, MELAS cybrids, Rieske KO mouse fibroblasts, CellTiter-Glo (AID 1508586;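 active means mean z-score across replicates of 1.96 or higher in either the MELAS or the Rieske mutant cell line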;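 further: z relative to plate mean and SD of compound and empty wells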)
# [11] = SU-DIPG-VI glioma cell viability, MIPE4.0 library, CellTiter-Glo luminescence, qHTS (AID 1347066; cut-off not given, nearly all actives have AC50 up to about 30 µM;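 further: cells exposed to compound for 48 hours before readout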); details: CellTiter-Glo ATP luminescence
# [12] = LFS_MB_P medulloblastoma growth inhibition, cell-based, chromothripsis tumors, cisplatin or BGB combos (AID 1671449; in the data active means inhibition above about 80%;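 further: cells exposed for 96 hours; 0% = vehicle DMSO and 100% = killing by high DMSO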); details: LFS_MB_P medulloblastoma cells
# [13] = HDN33 neuroblastoma growth inhibition, cell-based, chromothripsis tumors, cisplatin or BGB combos (AID 1671450; in the data active means inhibition above about 80%;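 further: cells exposed to compound for four days; 0% = vehicle DMSO and 100% = cell killing by high DMSO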); details: HDN33 neuroblastoma cells, stronger effect = higher value
# [14] = ICB984 medulloblastoma cell growth inhibition, synergistic combos for chromothripsis tumors, cisplatin or BGB combos (AID 1671451; call rule not given here;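 further: cells exposed for 96 hours before readout; 0% = vehicle DMSO and 100% = killing by high DMSO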); details: ICB984 medulloblastoma cells, drug combinations, stronger effect = higher value
# [15] = HTB85 osteosarcoma cell growth inhibition, synergistic combos for chromothripsis tumors, BGB or cisplatin IC20 combos (AID 1671453; in the data active means inhibition above about 80%;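 further: cells exposed for 96 hours before readout; 0% = vehicle DMSO and 100% = high DMSO killing control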); details: HTB85 osteosarcoma cells, drug combinations, stronger effect = higher value
# [16] = MDA-MB-436 breast carcinoma cell growth inhibition, synergistic combos for chromothripsis tumors, BGB or cisplatin combos (AID 1671458; call rule not given here;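 further: cells exposed for 96 hours; 0% = vehicle DMSO and 100% = killing by high DMSO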); details: MDA-MB-436 breast carcinoma growth inhibition, drug combinations, stronger effect = higher value
# [17] = growth inhibition of BT084 medulloblastoma cells, cell-based, ICGC_MB145, cisplatin and BGB IC40 combos (AID 1671461; in the data active means inhibition above about 80%;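 further: cells exposed to drugs for 96 hours; 0% = vehicle DMSO and 100% = high DMSO full killing control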); details: drug combinations, stronger effect = higher value
# [18] = growth inhibition of RCMB18 medulloblastoma cells, cell-based, cisplatin and BGB IC40 combos (AID 1671462; in the data active means inhibition above about 80%;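 further: cells exposed to compound for four days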); details: stronger effect = higher value
# [19] = stronger effect = lower value, cell number ratio, induced over uninduced
# [20] = measured here: relative caspase fold change +Dox/-Dox
# [21] = measured here: total cells with miR-34 induction, stronger effect = lower value
# [22] = measured here: total cells without miR-34 induction
# [23] = MELAS cybrid survival, CellTiter-Glo 48 h, stronger effect = higher value
# [24] = Rieske KO mouse fibroblast survival, CellTiter-Glo 72 h
compound,measurement,setting,value
CC1(C)CC(=O)c2c(C(F)(F)F)nn(-c3ccc(C(N)=O)c(NC4CCC(OC(=O)CN)CC4)c3)c2C1 (stereo unspecified),AC50,[1],0.186 µM (active)
same,AC50,[2],0.662 µM (active)
same,AC50,[3],148 nM (active)
same,AC50,[4],0.418 µM (active)
same,AC50,[5],0.417 µM (active)
same,AC50,[6],235 nM (active)
same,AC50,[7],0.166 µM (active)
same,IC50,[8],263 nM (active)
same,fold change,[9]; [19],1.04 (inactive)
same,fold change,[9]; [20],0.875
same,cell count,[9]; [21],2840
same,cell count,[9]; [22],2740
same,z-score,[10]; [23],2.47 (active)
same,z-score,[10]; [24],-1.59
O=C(/C=C/c1ccc(/C=C/C(=O)Nc2ccc(C3=NCCN3)cc2)cc1)Nc1ccc(C2=NCCN2)cc1,AC50,[1],2.35 µM (active)
same,outcome,[2],inactive
same,outcome,[3],inactive
same,outcome,[4],inactive
same,outcome,[5],inactive
same,outcome,[6],inactive
same,outcome,[11],inactive
same,outcome,[7],inactive
same,fold change,[9]; [19],1.13 (inactive)
same,fold change,[9]; [20],1.21
same,cell count,[9]; [21],6840
same,cell count,[9]; [22],6050
O=C(/C=C/c1ccc(CN(CCO)CCc2c[nH]c3ccccc23)cc1)NO,AC50,[1],0.525 µM (active)
same,AC50,[2],1.18 µM (active)
same,AC50,[3],235 nM (active)
same,AC50,[4],0.935 µM (active)
same,AC50,[5],0.332 µM (active)
same,AC50,[6],295 nM (active)
same,AC50,[11],0.235 µM (active)
same,AC50,[7],0.417 µM (active)
same,outcome,[8],inactive
same,inhibition,"[12]; at 0.5 µM, stronger effect = higher value",-16.3% (inactive)
same,inhibition,"[12]; measured here: combination with BGB IC20, at 0.005 µM",-29.5%
same,inhibition,"[12]; measured here: combination with BGB IC40, at 0.005 µM",-69.2%
same,inhibition,"[12]; measured here: combination with BGB IC40, at 0.05 µM",-42.5%
same,inhibition,"[12]; measured here: combination with cisplatin, at 0.5 µM, stronger effect = higher value",-26.1%
same,inhibition,"[12]; measured here: combination with cisplatin, at 5 µM, stronger effect = higher value",114%
same,inhibition,"[13]; BGB combo, at 5 µM",99.9%
same,inhibition,[13]; at 0.5 µM,99.3% (active)
same,inhibition,"[13]; cisplatin combo, at 5 µM",99.9%
same,inhibition,"[13]; measured here: with BGB IC20 combination, at 0.5 µM",98.5%
same,inhibition,"[13]; measured here: with cisplatin IC20 combination, at 0.5 µM",99.7%
same,inhibition,"[13]; single agent, at 5 µM",99.9%
same,inhibition,"[14]; BGB IC20 combo, at 0.005 µM",71.4%
same,inhibition,"[14]; BGB IC40 combo, at 0.005 µM",89.6%
same,inhibition,"[14]; BGB IC40 combo, at 0.05 µM",100%
same,inhibition,[14]; at 0.5 µM,-29.4% (inactive)
same,inhibition,"[14]; cisplatin combo, at 0.05 µM",101%
same,inhibition,"[14]; cisplatin combo, at 0.5 µM",-36.3%
same,inhibition,"[14]; cisplatin combo, at 5 µM",-4.27%
same,inhibition,"[14]; measured here: 5 uM single agent, at 5 µM",13.8%
same,inhibition,[15]; at 0.5 µM,99.3% (active)
same,inhibition,"[15]; measured here: with BGB IC20, at 0.5 µM",98.7%
same,inhibition,"[15]; measured here: with BGB IC20, at 5 µM",99.9%
same,inhibition,"[15]; measured here: with cisplatin IC20, at 0.5 µM",99.9%
same,inhibition,"[15]; measured here: with cisplatin IC20, at 5 µM",99.9%
same,inhibition,"[15]; single agent, at 5 µM",99.9%
same,inhibition,[16]; at 0.5 µM,63.3% (inactive)
same,inhibition,"[16]; measured here: BGB combination, at 0.5 µM",55.8%
same,inhibition,"[16]; measured here: BGB combination, at 5 µM",59.7%
same,inhibition,"[16]; measured here: cisplatin combination, at 0.5 µM",60.4%
same,inhibition,"[16]; measured here: cisplatin combination, at 5 µM",75.3%
same,inhibition,[17]; at 0.5 µM,98.5% (active)
same,inhibition,"[17]; cisplatin combination, at 0.5 µM",101%
same,inhibition,"[17]; cisplatin combination, at 5 µM",104%
same,inhibition,"[17]; measured here: BGB IC40 combination 0.05 uM, at 0.05 µM",38.4%
same,inhibition,"[17]; single agent, at 5 µM",108%
same,inhibition,[18]; at 0.5 µM,82% (active)
same,inhibition,"[18]; cisplatin combo, at 5 µM",98.9%
same,inhibition,"[18]; measured here: BGB IC40 combination, at 0.05 µM",6.39%
same,inhibition,"[18]; measured here: combination with cisplatin, at 0.5 µM",90.4%
same,inhibition,"[18]; single agent, at 5 µM",96.9%
CCCNC(=O)[C@H]1O[C@@H]1C(=O)N[C@H](C(=O)N1CCC[C@H]1C(=O)OC)C(C)CC (stereo partly specified),AC50,[1],16.6 µM (active)
same,AC50,[2],16.6 µM (active)
same,AC50,[3],16600 nM (active)
same,AC50,[4],16.6 µM (active)
same,AC50,[5],11.8 µM (active)
same,AC50,[6],13200 nM (active)
same,AC50,[11],10.5 µM (active)
same,AC50,[7],11.8 µM (active)
same,fold change,[9]; [19],0.991 (inactive)
same,fold change,[9]; [20],1.21
same,cell count,[9]; [21],4190
same,cell count,[9]; [22],4230
COc1ccc(C2(C#N)CCC(C(=O)O)CC2)cc1OC1CCCC1 (stereo unspecified),outcome,[1],inactive
same,outcome,[2],inactive
same,outcome,[3],inactive
same,outcome,[4],inactive
same,outcome,[5],inactive
same,outcome,[6],inactive
same,outcome,[11],inactive
same,fold change,[9]; [19],0.931 (inactive)
same,fold change,[9]; [20],0.847
same,cell count,[9]; [21],7550
same,cell count,[9]; [22],8110
same,z-score,[10]; [23],-0.364 (inactive)
same,z-score,[10]; [24],0.0886
CC(C)n1nc(-c2cc3cc(O)ccc3[nH]2)c2c(N)ncnc21,AC50,[1],2.63 µM (active)
same,AC50,[2],18.7 µM (active)
same,AC50,[3],9350 nM (active)
same,AC50,[4],0.148 µM (active)
same,AC50,[5],1.66 µM (active)
same,AC50,[6],742 nM (active)
same,AC50,[11],20.9 µM (active)
same,AC50,[7],2.63 µM (active)
same,fold change,[9]; [19],0.892 (inactive)
same,fold change,[9]; [20],1.11
same,cell count,[9]; [21],1620
same,cell count,[9]; [22],1820
same,z-score,[10]; [23],5.6 (active)
same,z-score,[10]; [24],-2.66
CCNC(=O)c1cc2c(-c3cc(OCCN4CCCC4)c(Cl)cc3Cl)nc(N)nc2s1,AC50,[1],1.02 µM (active)
same,AC50,[2],6.62 µM (active)
same,AC50,[3],935 nM (active)
same,AC50,[4],2.35 µM (active)
same,AC50,[5],2.29 µM (active)
same,AC50,[6],1620 nM (active)
same,AC50,[7],1.82 µM (active)
CC[C@H]1OC(=O)[C@H](C)C(=O)[C@H](C)[C@@H](O[C@H]2O[C@H](C)C[C@H](N(C)C)[C@H]2O)[C@](C)(OC)C[C@@H](C)C(=O)[C@H](C)[C@H]2N(CCCCn3cnc(-c4cccnc4)c3)C(=O)O[C@]12C,AC50,[1],26.3 µM (active)
same,outcome,[2],inactive
same,outcome,[3],inactive
same,outcome,[4],inactive
same,outcome,[5],inactive
same,outcome,[6],inactive
same,outcome,[7],inactive
CN[C@@H]1C[C@H]2O[C@@](C)([C@@H]1OC)n1c3ccccc3c3c4c(c5c6ccccc6n2c5c31)C(=O)N[C@H]4O,AC50,[1],0.135 µM (active)
same,AC50,[2],0.59 µM (active)
same,AC50,[3],187 nM (active)
same,AC50,[4],1.32 µM (active)
same,AC50,[5],0.0855 µM (active)
same,AC50,[6],30.3 nM (active)
same,AC50,[11],0.296 µM (active)
same,AC50,[7],0.0382 µM (active)
same,IC50,[8],605 nM (active)
O=C1c2ccccc2-[n+]2ccc3c([nH]c4ccccc43)c21,AC50,[1],2.35 µM (active)
same,AC50,[2],2.64 µM (active)
same,AC50,[3],743 nM (active)
same,AC50,[4],2.09 µM (active)
same,AC50,[5],2.35 µM (active)
same,AC50,[6],2630 nM (active)
same,AC50,[11],1.66 µM (active)
same,AC50,[7],2.35 µM (active)
